Laboratory results reported in PubChem BioAssay.
Active and inactive are the calls of the source. Unless noted, no rule for the calls is given here.

Assays:
[1] = test system: Wnt5a (protein binding on small-molecule microarray); experiment: Wnt5a binders on small-molecule microarray, primary screen, biophysical, 635/667 nm fluorescence (AID 1142); settings: 635 nm fluorescence, higher = more signal;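 also: fluorescence read at 667 nm with signal to noise per printed feature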
[2] = cell viability in Huh7 cells, primary screen, cytotoxicity control for HCV replication inhibitor project, CellTiter-Glo luminescence, basal, 48 h (AID 1143); settings: Huh7 HCV replicon, higher = more signal, called active from +8 up or from −8 down;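 also: Huh7 hepatoma cells carrying a hepatitis C replication reporter with no stimulus; test concentration not given here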
[3] = P. aeruginosa biofilm formation inhibitors, primary screen, PAO1 strain, BacTiter-Glo luminescence, LB-PBS (AID 1144); settings: 12 h, higher = more signal
[4] = CREB reporter modulators without forskolin, primary screen, cell-based, PC12, CRE-LacZ reporter, unstimulated (AID 1145); settings: no forskolin, luminescence, 4.5 h, higher = more signal, called active from +8 up or from −8 down
[5] = CREB reporter modulators under forskolin, primary screen, cell-based, PC12, CRE-LacZ reporter, forskolin-stimulated (AID 1146); settings: luminescence, 4.5 h, higher = more signal, called active from +8 up or from −8 down;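 also: PC12 cells with 6xCRE LacZ reporter stimulated by forskolin 10 µM; beta-galactosidase reporter signal reflecting CREB driven transcription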
[6] = target: Streptavidin (Streptomyces avidinii) (UniProt P22629); experiment: streptavidin binders on small-molecule microarray, primary screen, artefact control for SMM compound annotation, biophysical, 635/667 nm fluorescence (AID 1147); settings: streptavidin binding, higher = more signal;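 also: signal reflects streptavidin binding to arrayed compounds as a control protein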
[7] = small-molecule binders of probe aInhba, primary screen, biochemical, small-molecule microarray, 635/667 nm fluorescence (AID 1148); settings: higher = more signal;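 also: score merges 667nm spot fluorescence with signal-to-noise for antibody binding to printed compounds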
[8] = target: Torsin-1A (Homo sapiens) (UniProt O14656); experiment: torsin A binders from cell lysate, primary screen, small-molecule microarray, wild-type, 635/667 nm (AID 1149); settings: COS7 hTOR1A-WT lysate, 635 nm fluorescence, higher = more signal
[9] = target: Torsin-1A (Homo sapiens) (UniProt O14656); experiment: small-molecule binders of mutant TOR1A in lysate, primary screen, cell lysate, small-molecule microarray, COS7 lysate, 635/667 nm fluorescence (AID 1150); settings: COS7 hTOR1A mutant lysate, 635 nm fluorescence, higher = more signal;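 also: score pools 667 nm emission and signal to noise measuring lysate protein binding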
[10] = test system: Sonic hedgehog protein (Shh); experiment: small-molecule binders of Shh protein, primary screen, biochemical, small-molecule microarray, 635/667 nm fluorescence (AID 1151); settings: small-molecule microarray binding, 635 nm fluorescence; higher = more signal;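 also: Shh protein binding to compounds spotted on small-molecule microarray slides; score combines spot fluorescence intensity with signal-to-noise across triplicate slides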
[11] = E. coli DRC41 culture turbidity changes, primary screen, E. coli filamentation inducer project, strain DRC41, OD650, 48 h (AID 1152);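 also: E. coli MC1000 strain DRC41 lacking acrAB efflux pump and sulA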; settings: E. coli DRC41 (acrAB sulA), higher = more signal, called active from +8 up or from −8 down
[12] = small-molecule binders of probe aLefty1, primary screen, biochemical, small-molecule microarray, 635/667 nm fluorescence (AID 1153); settings: higher = more signal;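 also: score merges spot fluorescence with signal-to-noise ratio from the scanned slide images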
[13] = PSAC antagonists in infected red cells, primary screen, cell-based, P. falciparum Indochina, OD700, 1 h (AID 1154); settings: P. falciparum Indochina infected RBC osmotic lysis, higher = more signal, called active from +8 up or from −8 down
[14] = PSAC antagonists in infected red cells, primary screen, cell-based, P. falciparum Indochina, OD700, 2 h (AID 1155);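 also: lysis reports solute entry through the parasite surface anion channel PSAC; channel blockers reduce lysis of infected cells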; settings: P. falciparum Indochina infected erythrocytes, osmotic lysis OD700; higher = more signal, called active from +8 up or from −8 down
[15] = osmotic lysis modulators in infected erythrocytes, primary screen, PSAC antagonist project, cell-based, P. falciparum Indochina, OD700, 3 h (AID 1156); settings: higher = more signal, called active from +8 up or from −8 down
[16] = PSAC antagonists in infected red cells, primary screen, cell-based, P. falciparum Indochina, OD700, 18 h (AID 1157); settings: P. falciparum Indochina infected erythrocytes, osmotic lysis OD700, 18 h; higher = more signal, called active from +8 up or from −8 down
[17] = modulators of S6 phosphorylation in cells, primary screen, cell-based, A549, cytoblot, luminescence, serum-stimulated (AID 1158); settings: A549 phospho-S6 cytoblot, 5 h, higher = more signal;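 also: serum-stimulated A549 lung adenocarcinoma cells; signal is phosphorylated S6 detected by cytoblot immunostaining with HRP secondary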
[18] = target: NADPH oxidase 2 (Homo sapiens) (UniProt P04839); experiment: NOX2-dependent H2O2 signal modulators, primary screen, NOX inhibitor project, cell-based, HEK293-NOX2, PMA-stimulated, Amplex Red fluorescence (AID 1159); settings: 45 min, higher = more signal, called active from +8 up or from −8 down; also: test concentration not given here
[19] = target: NADPH oxidase 4 (Homo sapiens) (UniProt Q9NPH5); experiment: NOX4-dependent H2O2 signal modulators, primary screen, NOX inhibitor project, cell-based, HEK293-NOX4, tetracycline-induced, Amplex Red fluorescence (AID 1160); settings: 45 min, higher = more signal, called active from +8 up or from −8 down
[20] = target: NADPH oxidase 5 (Homo sapiens) (UniProt Q96PH1); experiment: NOX5-dependent H2O2 signal modulators, primary screen, NOX inhibitor project, cell-based, HEK293-NOX5, Amplex Red fluorescence (AID 1161); settings: HEK293-NOX5, ionomycin, 45 min, higher = more signal
NADPH oxidase 5 (Homo sapiens), sequence (Q96PH1 whole entry, looked up): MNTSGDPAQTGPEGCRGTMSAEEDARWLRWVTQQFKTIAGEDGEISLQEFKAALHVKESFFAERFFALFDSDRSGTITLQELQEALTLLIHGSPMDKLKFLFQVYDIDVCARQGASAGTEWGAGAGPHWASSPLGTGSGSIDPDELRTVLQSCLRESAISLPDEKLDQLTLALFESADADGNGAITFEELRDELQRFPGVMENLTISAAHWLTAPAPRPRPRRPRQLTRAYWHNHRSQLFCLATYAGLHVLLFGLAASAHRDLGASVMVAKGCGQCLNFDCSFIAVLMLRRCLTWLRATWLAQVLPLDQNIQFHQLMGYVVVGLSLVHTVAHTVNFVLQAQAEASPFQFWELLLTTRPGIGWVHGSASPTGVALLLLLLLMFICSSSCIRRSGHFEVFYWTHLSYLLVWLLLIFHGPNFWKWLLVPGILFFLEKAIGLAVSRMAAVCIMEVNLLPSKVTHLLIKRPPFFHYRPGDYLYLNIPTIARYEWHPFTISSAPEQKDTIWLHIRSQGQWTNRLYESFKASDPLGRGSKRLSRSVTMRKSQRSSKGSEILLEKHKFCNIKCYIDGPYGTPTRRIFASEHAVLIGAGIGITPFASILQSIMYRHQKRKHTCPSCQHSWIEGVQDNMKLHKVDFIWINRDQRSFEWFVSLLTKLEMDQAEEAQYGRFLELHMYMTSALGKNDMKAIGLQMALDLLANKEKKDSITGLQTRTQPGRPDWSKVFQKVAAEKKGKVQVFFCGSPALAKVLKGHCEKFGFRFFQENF

NADPH oxidase 2 (Homo sapiens), sequence (P04839 whole entry, looked up): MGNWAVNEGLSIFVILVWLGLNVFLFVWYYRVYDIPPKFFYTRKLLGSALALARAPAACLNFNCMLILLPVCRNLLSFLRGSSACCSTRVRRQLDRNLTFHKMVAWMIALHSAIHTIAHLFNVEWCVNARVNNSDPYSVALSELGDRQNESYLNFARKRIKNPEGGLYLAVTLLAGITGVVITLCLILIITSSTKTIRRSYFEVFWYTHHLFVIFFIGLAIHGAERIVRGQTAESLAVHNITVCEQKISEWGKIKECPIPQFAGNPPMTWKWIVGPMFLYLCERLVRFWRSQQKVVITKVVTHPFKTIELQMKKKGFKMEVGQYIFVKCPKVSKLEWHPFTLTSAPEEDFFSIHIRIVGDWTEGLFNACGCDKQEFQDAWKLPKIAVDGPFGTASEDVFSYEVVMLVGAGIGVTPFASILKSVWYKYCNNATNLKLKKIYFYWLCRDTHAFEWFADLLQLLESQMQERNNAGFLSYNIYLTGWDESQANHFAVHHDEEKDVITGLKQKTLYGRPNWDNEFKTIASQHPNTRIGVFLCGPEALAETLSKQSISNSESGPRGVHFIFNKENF
NADPH oxidase 4 (Homo sapiens), sequence (Q9NPH5 whole entry, looked up): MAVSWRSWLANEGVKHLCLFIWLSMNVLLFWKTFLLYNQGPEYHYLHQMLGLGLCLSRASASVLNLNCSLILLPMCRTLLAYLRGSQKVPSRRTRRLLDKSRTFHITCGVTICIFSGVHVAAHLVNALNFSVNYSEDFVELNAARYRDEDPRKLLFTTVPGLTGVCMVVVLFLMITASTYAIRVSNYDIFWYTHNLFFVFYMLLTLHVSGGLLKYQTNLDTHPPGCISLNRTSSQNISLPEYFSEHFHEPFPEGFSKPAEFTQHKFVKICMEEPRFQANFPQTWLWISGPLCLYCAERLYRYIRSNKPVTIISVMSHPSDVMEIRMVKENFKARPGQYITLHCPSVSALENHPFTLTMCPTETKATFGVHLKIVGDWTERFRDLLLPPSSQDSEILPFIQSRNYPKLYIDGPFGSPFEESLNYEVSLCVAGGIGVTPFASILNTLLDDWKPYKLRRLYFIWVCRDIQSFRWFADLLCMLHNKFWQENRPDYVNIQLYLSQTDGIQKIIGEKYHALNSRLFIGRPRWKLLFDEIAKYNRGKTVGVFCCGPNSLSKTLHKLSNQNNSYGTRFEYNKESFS
Torsin-1A (Homo sapiens), sequence (O14656 whole entry, looked up): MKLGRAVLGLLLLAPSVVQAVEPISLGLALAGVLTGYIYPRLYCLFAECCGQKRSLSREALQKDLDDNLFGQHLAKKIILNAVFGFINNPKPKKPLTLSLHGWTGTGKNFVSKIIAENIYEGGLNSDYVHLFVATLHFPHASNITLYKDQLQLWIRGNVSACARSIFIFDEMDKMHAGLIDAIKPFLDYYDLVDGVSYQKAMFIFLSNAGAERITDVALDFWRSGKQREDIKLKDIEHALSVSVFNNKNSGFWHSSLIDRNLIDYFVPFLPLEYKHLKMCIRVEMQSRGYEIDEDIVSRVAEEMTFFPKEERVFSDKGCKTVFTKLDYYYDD
Streptavidin (Streptomyces avidinii), sequence (P22629 whole entry, looked up): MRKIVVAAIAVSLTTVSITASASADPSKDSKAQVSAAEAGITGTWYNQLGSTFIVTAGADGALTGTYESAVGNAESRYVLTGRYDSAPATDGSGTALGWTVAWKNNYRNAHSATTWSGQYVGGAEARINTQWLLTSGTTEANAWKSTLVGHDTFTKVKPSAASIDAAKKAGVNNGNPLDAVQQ

Structure (SMILES) | composite z-score [1] | z-score [2] | z-score [3] | z-score [4] | z-score [5] | composite z-score [6] | composite z-score [7] | composite z-score [8] | composite z-score [9] | composite z-score [10] | z-score [11] | composite z-score [12] | z-score [13] | z-score [14] | z-score [15] | z-score [16] | z-score [17] | z-score [18] | z-score [19] | z-score [20]
[N-]=[N+]=Nc1ccccc1C[C@]1(C(=O)N2CCOCC2)COC(c2ccc(OCCCO)cc2)=N1 | 0.375 | -4.38 (inactive) | -0.33 (inactive) | 0.344 (inactive) | -0.687 (inactive) | 1.42 | 0.191 | 0.442 | 0.507 | -1.01 | 1.59 (inactive) | 0.401 | 24.6 (active) | 7.83 (inactive) | 1.52 (inactive) | -0.779 (inactive) | 0.779 | -3.84 (inactive) | -0.00663 (inactive) | -1.73
COc1ccc([Si](C)(C)[C@H]2[C@H](CC(=O)N(CCO)Cc3ccccc3)O[C@@]3(C(=O)N(C)c4c(Br)cc(C)cc43)[C@@H]2C)cc1 | 0.306 | -5.69 (inactive) | -1.43 (inactive) | 9.7 (active) | -2.49 (inactive) | 0.527 | -0.128 | 2.12 | 1.98 | 1.72 | -0.0939 (inactive) | 0.0774 | 18.4 (active) | 3.21 (inactive) | 0.0319 (inactive) | 1.11 (inactive) | 1.83 | -2.5 (inactive) | -0.577 (inactive) | -0.876
CCCC=C(CCC)[C@@H](NS(=O)(=O)c1ccc(C(F)(F)F)cc1)c1ccccc1 | 0.001 | -1.09 (inactive) | -0.869 (inactive) | -0.565 (inactive) | 1.32 (inactive) | 0.578 | 0.156 | -0.0214 | -0.0562 | 0.108 | -2.49 (inactive) | 0.379 | 0.669 (inactive) | 0.546 (inactive) | 0.248 (inactive) | 0.567 (inactive) | -0.286 | -0.832 (inactive) | -1.74 (inactive) | 2.42
Cc1ccc(S[C@]2(C(=O)NCCN3CCOCC3)CC(=O)N(Cc3ccccc3Cl)[C@@H]2c2ccc(CO)cc2I)cc1 | 0.0976 | -2.1 (inactive) | -0.0266 (inactive) | -0.581 (inactive) | 0.631 (inactive) | -0.343 | 0.658 | -1.69 | 0.75 | -0.316 | 0.377 (inactive) | 1.55 | 5.93 (inactive) | 0.989 (inactive) | 0.676 (inactive) | 0.4 (inactive) | -0.389 | 1.78 (inactive) | -1.12 (inactive) | 1.15
CCCCCN1CC=CC23O[C@@H]4/C=C\CCCOC(=O)C4[C@H]2C(=O)N(C(C)CO)[C@@H]3C1=O (stereo not given in full) | -0.917 | 0.194 (inactive) | -1.24 (inactive) | -1.43 (inactive) | -1.24 (inactive) | -0.783 | -0.128 | -3.18 | -2.48 | 0.0074 | 1.2 (inactive) | -0.0984 | 1.47 (inactive) | 0.175 (inactive) | 2.32 (inactive) | 0.503 (inactive) | 0.566 | 0.825 (inactive) | 0.19 (inactive) | 1.03
CC1CC/C=C\[C@H]2OC34C=CCN(c5ccc6ccccc6c5)C(=O)[C@H]3N(CCCO)C(=O)[C@@H]4C2C(=O)O1 (stereo not given in full) | -1.1 | 0.0518 (inactive) | 1.57 (inactive) | 0.191 (inactive) | 0.234 (inactive) | -1.1 | -0.293 | -2.88 | -1.47 | -0.749 | -0.866 (inactive) | -0.138 | 1.33 (inactive) | 0.398 (inactive) | -0.0069 (inactive) | 0.357 (inactive) | -0.0819 | 1.84 (inactive) | -1.18 (inactive) | 2.84
COc1ccc(C#Cc2ccc3c(c2)[C@]2(C(=O)N3)[C@H](c3ccc(OCCO)cc3)N3[C@H](c4ccccc4)[C@H](c4ccccc4)OC(=O)[C@H]3[C@@H]2C(=O)NC[C@H](O)c2ccccc2)cc1 | 0.501 | -2.47 (inactive) | -0.506 (inactive) | -0.491 (inactive) | -0.808 (inactive) | 0.777 | 0.122 | -0.0854 | 0.327 | 1.32 | 1.01 (inactive) | 0.145 | 1.97 (inactive) | 1.76 (inactive) | -0.403 (inactive) | 1.08 (inactive) | 0.0701 | 0.893 (inactive) | 0.194 (inactive) | -0.0443
CC(CO)N1C(=O)[C@]2(C)C3C(=O)OCCC/C=C\[C@H]3OC23C=CCN(c2ccc(Cl)cc2)C(=O)[C@@H]13 (stereo not given in full) | -0.313 | 0.612 (inactive) | -1.53 (inactive) | 0.187 (inactive) | -0.592 (inactive) | -0.741 | -0.316 | -0.775 | -0.734 | 0.0223 | 0.79 (inactive) | -0.062 | 0.423 (inactive) | 0.576 (inactive) | 1.94 (inactive) | 0.5 (inactive) | -0.021 | 1.25 (inactive) | -0.0121 (inactive) | 1.33
